Assay results taken from the supplement of paper PMC10849652.
For part of these data: Targets with a hit are over-represented here; the source holds about 7,900 in all. For part of these data: About 0.6% of all pairs of compound and target were hits. For part of these data: The full data set covers some 8,800 targets. This sample favours those with a hit. For part of these data: About 0.5% of all pairs of compound and target were hits.

Columns and labels:
[1] = compound: C1=CC=C(C=C1)[C@H](COC2=CC3=C(C=C2)NC(=O)N3)NC(=O)C4=CC=CN(C4=O)CC5=CC(=C(C=C5)F)F; experiment: log2 fold change, soluble protein after heating vs DMSO (PISA); higher = thermal stabilisation; K562 lysate, 10 uM; active = over 0.2 and 3.5 SD of the protein, either way, in both replicates (recomputed)
Method in brief: (§1)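 Thermal stability, expressed as log-two fold change relative to solvent controls, is given from duplicates. Crude K562 extract in PBS pH 7.4 with 1 mM MgCl2, at 1 mg/mL protein, was treated with 10 μM compound for 30 min and heated in aliquots for 3 min across 48°C-58°C. After pooling, adjustment to 0.5% NP-40 at 4°C and centrifugation at 21,000xg for 90 min, supernatant protein was measured by TMTpro 16plex LC-MS/MS with channel sums equalised.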

[2] = compound: CC1=C(SC2=C1C(=N[C@H](C3=NN=C(N32)C)CC(=O)N)C4=CC=C(C=C4)Cl)C; experiment: as above
Method in brief: as §1

[3] = compound: CC1=C2C(=CC=C1)N=C(N(C2=O)C3=CC=CC=C3C)CN4C=NC5=C(N=CN=C54)N; experiment: as above
Method in brief: as §1

[4] = compound: Cc1sc2c(c1C)C(c1ccc(Cl)cc1)=N[C@@H](CC(=O)OC(C)(C)C)c1nnc(C)n1-2; experiment: as above
Method in brief: as §1

[5] = compound: c1ccc([C@@H]2C[C@H]2NC2CCNCC2)cc1; experiment: as above
Method in brief: as §1

[6] = compound: C1=CC=C(C=C1)[C@H](COC2=CC3=C(C=C2)NC(=O)N3)NC(=O)C4=CC=CN(C4=O)CC5=CC(=C(C=C5)F)F; experiment: log2 fold change, soluble protein after heating vs DMSO (PISA); higher = thermal stabilisation; K562 cells, 10 uM, 30 min; active = over 0.2 and 3.5 SD of the protein, either way, in both replicates (recomputed)
Method in brief: (§2)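 Soluble protein was quantified by TMTpro 16plex LC-MS/MS after channel sums were equalised. It was obtained as the supernatant after 21,000xg for 90 min from pooled aliquots of K562 cells (2×10^6 cells/mL, 10 μM compound, 30 min) heated for 3 min across 48°C-58°C and extracted in PBS with 0.5% NP-40 at 4°C. Thermal stability values are relative to control samples and come from duplicates. They are given as log2 fold changes.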

[7] = compound: CC1=C(SC2=C1C(=N[C@H](C3=NN=C(N32)C)CC(=O)N)C4=CC=C(C=C4)Cl)C; experiment: as above
Method in brief: as §2

[8] = compound: CC1=C2C(=CC=C1)N=C(N(C2=O)C3=CC=CC=C3C)CN4C=NC5=C(N=CN=C54)N; experiment: as above
Method in brief: as §2

[9] = compound: Cc1sc2c(c1C)C(c1ccc(Cl)cc1)=N[C@@H](CC(=O)OC(C)(C)C)c1nnc(C)n1-2; experiment: as above
Method in brief: as §2

[10] = compound: c1ccc([C@@H]2C[C@H]2NC2CCNCC2)cc1; experiment: as above
Method in brief: as §2

Measured: log2 fold change

AIMP1 isoform 2 (UniProt Q12904)
Sequence of UniProt Q12904 (Q12904 whole entry, looked up): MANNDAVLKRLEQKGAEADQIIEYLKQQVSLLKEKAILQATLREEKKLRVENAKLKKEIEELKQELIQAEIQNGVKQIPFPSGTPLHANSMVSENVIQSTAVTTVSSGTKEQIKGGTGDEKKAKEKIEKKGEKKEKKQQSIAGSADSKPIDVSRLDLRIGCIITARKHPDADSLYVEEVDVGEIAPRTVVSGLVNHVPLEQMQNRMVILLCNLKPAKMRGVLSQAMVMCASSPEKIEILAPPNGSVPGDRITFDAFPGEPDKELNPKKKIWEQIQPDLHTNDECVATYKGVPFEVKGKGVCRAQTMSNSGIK
inactive: [1] -0.033 | [2] 0.01 | [3] 0.006 | [4] 0.029 | [5] 0.044

ARL1 (UniProt P40616)
Sequence of UniProt P40616 (P40616 whole entry, looked up): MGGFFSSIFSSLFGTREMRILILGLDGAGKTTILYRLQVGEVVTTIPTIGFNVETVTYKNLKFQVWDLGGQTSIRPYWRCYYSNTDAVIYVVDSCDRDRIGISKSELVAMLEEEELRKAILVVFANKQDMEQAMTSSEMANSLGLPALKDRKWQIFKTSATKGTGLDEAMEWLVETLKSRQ
inactive: [1] 0.094 | [2] 0.023 | [3] 0.051 | [4] -0.026 | [5] 0.026

ABHD12 isoform 2 (UniProt Q8N2K0)
Sequence of UniProt Q8N2K0 (Q8N2K0 whole entry, looked up): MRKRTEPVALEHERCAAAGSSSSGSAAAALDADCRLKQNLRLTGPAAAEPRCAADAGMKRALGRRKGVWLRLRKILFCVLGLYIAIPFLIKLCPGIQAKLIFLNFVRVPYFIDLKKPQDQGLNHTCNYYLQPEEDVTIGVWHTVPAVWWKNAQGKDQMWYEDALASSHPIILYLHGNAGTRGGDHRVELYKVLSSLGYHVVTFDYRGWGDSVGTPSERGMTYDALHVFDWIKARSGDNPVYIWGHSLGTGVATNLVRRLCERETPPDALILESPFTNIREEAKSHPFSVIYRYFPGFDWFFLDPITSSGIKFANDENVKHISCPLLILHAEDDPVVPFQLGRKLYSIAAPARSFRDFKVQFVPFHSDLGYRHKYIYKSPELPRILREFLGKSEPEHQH
inactive: [1] 0.008 | [2] 0.042 | [3] 0.003 | [4] 0.031 | [5] 0.042

ABHD13 (UniProt Q7L211)
Sequence of UniProt Q7L211 (Q7L211 whole entry, looked up): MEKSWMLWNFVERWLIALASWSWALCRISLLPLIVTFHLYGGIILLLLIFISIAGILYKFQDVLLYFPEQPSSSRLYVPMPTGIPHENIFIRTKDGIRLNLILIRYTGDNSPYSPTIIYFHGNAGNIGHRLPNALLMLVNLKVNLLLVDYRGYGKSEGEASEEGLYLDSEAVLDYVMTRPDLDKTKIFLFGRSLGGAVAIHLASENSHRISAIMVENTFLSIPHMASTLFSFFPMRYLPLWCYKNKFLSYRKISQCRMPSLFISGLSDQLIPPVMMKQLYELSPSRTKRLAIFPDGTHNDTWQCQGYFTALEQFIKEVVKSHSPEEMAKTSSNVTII
inactive: [1] 0.043 | [2] -0.127 | [3] 0.153 | [4] -0.171 | [5] -0.246

ABI1 isoform 9 (UniProt Q8IZP0)
Sequence of UniProt Q8IZP0 (Q8IZP0 whole entry, looked up): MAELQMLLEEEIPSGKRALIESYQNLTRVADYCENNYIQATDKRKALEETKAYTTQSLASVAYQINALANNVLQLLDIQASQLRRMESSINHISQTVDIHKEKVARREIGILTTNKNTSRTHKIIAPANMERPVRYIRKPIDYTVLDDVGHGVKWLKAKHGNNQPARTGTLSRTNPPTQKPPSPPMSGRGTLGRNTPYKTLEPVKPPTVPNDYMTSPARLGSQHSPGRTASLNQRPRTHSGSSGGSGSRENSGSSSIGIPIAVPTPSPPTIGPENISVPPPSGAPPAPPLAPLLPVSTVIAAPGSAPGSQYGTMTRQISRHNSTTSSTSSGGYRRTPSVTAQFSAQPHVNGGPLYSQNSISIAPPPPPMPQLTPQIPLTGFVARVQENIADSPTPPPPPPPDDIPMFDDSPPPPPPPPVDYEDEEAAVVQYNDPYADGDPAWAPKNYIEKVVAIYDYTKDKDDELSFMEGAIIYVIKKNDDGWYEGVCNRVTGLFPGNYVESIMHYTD
inactive: [1] -0.013 | [2] -0.008 | [3] -0.006 | [4] -0.004 | [5] -0.117

ALDH3A1 (UniProt P30838)
Sequence of UniProt P30838 (P30838 whole entry, looked up): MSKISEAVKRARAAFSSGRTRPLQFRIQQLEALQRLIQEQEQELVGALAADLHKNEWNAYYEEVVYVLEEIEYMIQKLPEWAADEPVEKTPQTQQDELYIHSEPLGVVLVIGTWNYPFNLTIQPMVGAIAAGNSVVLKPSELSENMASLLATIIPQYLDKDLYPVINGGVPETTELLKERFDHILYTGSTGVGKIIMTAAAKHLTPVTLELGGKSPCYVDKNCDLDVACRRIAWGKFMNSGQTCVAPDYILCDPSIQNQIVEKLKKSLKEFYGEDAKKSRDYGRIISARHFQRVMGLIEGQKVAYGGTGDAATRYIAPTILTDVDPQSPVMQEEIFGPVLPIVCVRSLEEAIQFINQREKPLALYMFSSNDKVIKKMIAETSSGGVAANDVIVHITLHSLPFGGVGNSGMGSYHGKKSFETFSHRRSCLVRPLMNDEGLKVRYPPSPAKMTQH
inactive: [4] -0.209 | [5] -0.339

ZNF622 (UniProt Q969S3)
Sequence of UniProt Q969S3 (Q969S3 whole entry, looked up): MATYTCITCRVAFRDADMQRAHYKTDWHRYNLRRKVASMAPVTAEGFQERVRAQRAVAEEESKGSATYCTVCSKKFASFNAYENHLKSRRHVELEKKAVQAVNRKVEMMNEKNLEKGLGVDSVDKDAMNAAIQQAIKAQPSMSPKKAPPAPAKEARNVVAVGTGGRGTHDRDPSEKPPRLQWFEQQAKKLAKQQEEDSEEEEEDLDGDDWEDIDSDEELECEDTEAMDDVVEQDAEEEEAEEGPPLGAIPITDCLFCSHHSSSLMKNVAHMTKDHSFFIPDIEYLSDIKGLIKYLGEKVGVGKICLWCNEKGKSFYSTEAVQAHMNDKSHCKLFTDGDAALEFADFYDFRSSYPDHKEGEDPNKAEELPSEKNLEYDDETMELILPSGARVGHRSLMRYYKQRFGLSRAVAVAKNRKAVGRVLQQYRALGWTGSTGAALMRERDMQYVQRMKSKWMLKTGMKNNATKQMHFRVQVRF
inactive: [6] -0.028 | [7] 0.033 | [8] 0.073 | [9] -0.016 | [10] -0.049

AMDHD2 (UniProt Q9Y303)
Sequence of UniProt Q9Y303 (Q9Y303 whole entry, looked up): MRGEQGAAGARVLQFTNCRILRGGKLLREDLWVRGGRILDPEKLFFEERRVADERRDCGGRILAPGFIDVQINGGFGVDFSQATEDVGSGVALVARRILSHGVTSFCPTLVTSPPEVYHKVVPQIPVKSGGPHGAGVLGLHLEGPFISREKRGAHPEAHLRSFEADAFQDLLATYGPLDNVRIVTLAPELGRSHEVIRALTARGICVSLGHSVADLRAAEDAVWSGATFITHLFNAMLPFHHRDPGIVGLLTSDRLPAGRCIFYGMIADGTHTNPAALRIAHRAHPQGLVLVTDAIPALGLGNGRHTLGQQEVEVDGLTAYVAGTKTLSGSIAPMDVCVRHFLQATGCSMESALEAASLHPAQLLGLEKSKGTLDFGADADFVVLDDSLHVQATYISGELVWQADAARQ
inactive: [3] 0.039 | [5] 0.095

AHCYL1 (UniProt O43865)
Sequence of UniProt O43865 (O43865 whole entry, looked up): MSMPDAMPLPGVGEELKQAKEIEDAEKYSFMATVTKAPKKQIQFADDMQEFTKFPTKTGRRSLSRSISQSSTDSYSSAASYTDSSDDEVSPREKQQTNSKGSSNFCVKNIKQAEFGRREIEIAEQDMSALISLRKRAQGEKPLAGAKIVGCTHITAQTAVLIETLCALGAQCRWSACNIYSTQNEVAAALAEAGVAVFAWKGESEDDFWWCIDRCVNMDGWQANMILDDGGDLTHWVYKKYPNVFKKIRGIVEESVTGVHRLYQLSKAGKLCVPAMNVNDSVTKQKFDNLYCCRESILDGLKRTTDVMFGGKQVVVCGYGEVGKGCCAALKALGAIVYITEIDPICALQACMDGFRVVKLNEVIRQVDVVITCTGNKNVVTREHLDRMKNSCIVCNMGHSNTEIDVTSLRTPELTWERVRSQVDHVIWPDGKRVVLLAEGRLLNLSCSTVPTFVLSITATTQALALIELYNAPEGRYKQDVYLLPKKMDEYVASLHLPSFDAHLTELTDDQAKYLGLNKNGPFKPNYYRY
inactive: [1] -0.011 | [2] -0.003 | [3] -0.011 | [4] 0.034 | [5] 0.006
